High-throughput results (PubChem)
The list is not random: actives were taken first. Their share in the collection is about 1.7%.
KCNH2 3.1 inh – KCNH2 3.1 (human) potassium channel inhibition. activity change, % (tested at about 1.8 µM). U2OS KCNH2 3.1, thallium flux FluxOr; hits give low values. 340,000 tested, 0.95% active;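 active = maximum activity change below -70%; inconclusive = maximum activity change from -70% to -50%; inactive = maximum activity change above -50%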;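 note: thallium influx rate constant from kinetic fluorescence after stimulation buffer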
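Thallium flux via FluxOr fluorescence (Red40 quencher, 45 min loading) in U2OS cells virally expressing the KCNH2 3.1 isoform (1.77 x 10^8 /mL virus, overnight at 37 C). Rate constants from 2-min kinetic reads post-stimulation, normalised to positive and negative controls.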
Coupling enz – counter-screen for Giardia aldolase inhibitors: coupling enzyme system; coupling enzyme system counterscreen, AmpLite Red fluorescence; activity change, negative = inhibition, % at 58.2 µM, hits read low; 290,000 tested, 0.67% active; in the data active = activity change below about -30%
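First, compound is pin-transferred into glyceraldehyde-3-phosphate coupling-enzyme reagent at 57.5 uM final and held 10 min at RT. Next, substrate, coupling system and AmpLite Red are added. After 20 min RT, fluorescence (525/598 nm) is read.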
hERG WT inh – inhibitors of human wildtype KCNH2 potassium channel. Q12809. U2OS, BacMam KCNH2, thallium flux FluxOr; hits give low values. activity change, % at 1.84 µM. 340,000 tested, 0.37% active. AID 720551;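 active = maximum activity change below -70%; inconclusive = maximum activity change between -70% and -50%; inactive = maximum activity change above -50%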
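U2OS cells transduced with wild-type KCNH2 virus are loaded with FluxOr dye for 45 min, and thallium flux is measured in kinetic reads before and after stimulation buffer. Rate constants are normalized to DMSO controls.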
Giardia killer – Giardia lamblia killing; Giardia lamblia trophozoite viability; activity change, % at 7.66 µM, hits read low; 340,000 tested, 0.15% active; in the data active = activity change below about -80%; inconclusive = between about -30% and that limit;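 note: parasites exposed to compound for two days anaerobically before the ATP read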
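Giardia lamblia trophozoites (100 cells/well) were incubated with compounds for 48 h at 37 deg C under anaerobic conditions. Viability was read as ATP content by one-step luminescence after 15-30 min at room temperature.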
USP1-UAF1 inh – inhibitors of human USP1/UAF1 deubiquitinase; O94782; recombinant USP1/UAF1, Ub-Rhodamine cleavage fluorescence; Potency, µM (doses to about 57.1 µM), without a hit: at the top dose activity change, negative = inhibition, most hits filed as inhibitors; 390,000 tested, 0.23% active; active = well fitted inhibition curve with a large enough effect; inconclusive = small, poorly fitted or top-dose-only effect; inactive = no such curve, though single readings can be large or run the other way; note: potency is the fitted concentration of half-maximal effect; nearly all actives have a fitted effect of over 60% in size
Target sequence (O94782 whole entry, looked up): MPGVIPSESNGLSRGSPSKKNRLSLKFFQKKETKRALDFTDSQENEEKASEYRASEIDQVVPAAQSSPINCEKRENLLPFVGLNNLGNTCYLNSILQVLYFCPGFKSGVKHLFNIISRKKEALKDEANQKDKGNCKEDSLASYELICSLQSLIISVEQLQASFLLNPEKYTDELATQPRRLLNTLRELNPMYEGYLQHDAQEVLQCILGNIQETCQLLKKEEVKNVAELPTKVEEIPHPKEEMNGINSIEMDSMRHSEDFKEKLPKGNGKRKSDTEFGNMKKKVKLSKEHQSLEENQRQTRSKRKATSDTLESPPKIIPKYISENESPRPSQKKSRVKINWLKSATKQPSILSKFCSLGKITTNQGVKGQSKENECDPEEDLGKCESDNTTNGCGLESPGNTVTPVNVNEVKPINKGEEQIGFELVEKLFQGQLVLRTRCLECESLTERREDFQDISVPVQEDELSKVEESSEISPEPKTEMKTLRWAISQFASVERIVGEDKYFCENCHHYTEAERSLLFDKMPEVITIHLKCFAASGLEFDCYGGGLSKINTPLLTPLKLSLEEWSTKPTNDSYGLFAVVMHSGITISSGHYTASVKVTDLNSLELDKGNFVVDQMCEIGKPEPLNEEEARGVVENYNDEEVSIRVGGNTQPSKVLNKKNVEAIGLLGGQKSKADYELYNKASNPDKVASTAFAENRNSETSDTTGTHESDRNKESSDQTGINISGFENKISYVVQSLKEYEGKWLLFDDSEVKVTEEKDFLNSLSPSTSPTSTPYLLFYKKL
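USP1/UAF1 complex (1 nM) preincubated 15 min at room temperature with compound, then Ub-Rho substrate (150 nM final) added. Kinetic fluorescence at 480/540 nm over 6 reads at 60 s intervals; 50 mM HEPES pH 7.8, 0.5 mM EDTA, 0.1 mg/ml BSA, 1 mM TCEP, 0.01% Tween-20.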
* hit, by the source's call. % is set by controls: 0 for no effect and ±100 for the full control effect.

`COC(=O)c1ccc2c(c1O)C(=O)c1ccccc1C2=O` gave KCNH2 3.1 inh 6.6, Coupling enz -44.5*, hERG WT inh 12.1, Giardia killer inconclusive and USP1-UAF1 inh -22.5%.
For Cc1ncc(CCl)c2c1OC(C)(C)OC2 the results were KCNH2 3.1 inh 13.9, Coupling enz -37.6*, hERG WT inh -12.6, Giardia killer -1.9 and USP1-UAF1 inh -10.8%.
For CC1=CC2=NC(=O)/C(=C\c3cc(C)n(-c4cccc(Cl)c4)c3C)C(=N)N2O1 the results were KCNH2 3.1 inh -0.5, Coupling enz -3.0, hERG WT inh -5.9, Giardia killer -14.8 and USP1-UAF1 inh -1.8%.
Screening C(/C=C/c1ccccn1)=C\c1ccccc1 returned KCNH2 3.1 inh -80.9*, hERG WT inh -5.4, Giardia killer 5.7 and USP1-UAF1 inh -24.4%.
COc1ccc(CC2(CO)CCN(CC3=Cc4cc(Cl)ccc4OC3)CC2)cc1 was read as KCNH2 3.1 inh -74.3*, Coupling enz 6.1, hERG WT inh -40.7, Giardia killer -22.1 and USP1-UAF1 inh -29.0%.
COc1cnn(-c2cccc(Cl)c2)c(=O)c1Cl was read as KCNH2 3.1 inh -99.6*, hERG WT inh -0.4, Giardia killer 39.1 and USP1-UAF1 inh -8.5%.
For N#Cc1cc(C(=O)c2ccccc2O)cn(-c2nccs2)c1=O the results were KCNH2 3.1 inh -22.2, Coupling enz 9.8, hERG WT inh 2.3, Giardia killer 21.5 and USP1-UAF1 inh 28.2µM*.
`Cc1ccc(S(=O)(=O)N2CCN(c3cc(-c4cccs4)nc4ccccc34)CC2)cc1` gave Giardia killer 6.2.
`CCOC(=O)c1c(C)[nH]c(C=Nc2ccccc2)c1O` gave Coupling enz -36.1*.
Screening Cc1ccc(C=C2C(=O)c3ccccc3C2=O)o1 returned KCNH2 3.1 inh -82.9*, Coupling enz 0.8, hERG WT inh -2.2, Giardia killer 18.8 and USP1-UAF1 inh -3.3%.
Screening COC(=O)c1cccc2c1-c1ccccc1/C2=N\NC(N)=O returned KCNH2 3.1 inh -189.6*, Coupling enz -8.6, hERG WT inh -147.4*, Giardia killer -10.6 and USP1-UAF1 inh -12.7%.
Screening c1ccc(-c2ccc(OCCCNC3CCCC3)cc2)cc1 returned KCNH2 3.1 inh -92.1*, Coupling enz 0.8, hERG WT inh -10.3, Giardia killer -26.0 and USP1-UAF1 inh inconclusive.
`CC(C)CCC(CCN1CCCC1)c1ccc2c(c1)OCO2` (configuration not stated) gave KCNH2 3.1 inh -104.7*, Coupling enz -0.3, hERG WT inh inconclusive, Giardia killer -7.3 and USP1-UAF1 inh -7.3%.
`COc1ccc(S(=O)(=O)Nc2cccc3ccccc23)cc1` gave Giardia killer 11.8.
`Cn1ccc2cc(S(=O)(=O)N3CCC(C(=O)NCCc4ccccc4)CC3)ccc21` gave USP1-UAF1 inh -4.4%.
Screening NC(=O)C1CCN(C2=C(NS(=O)(=O)c3ccc(Cl)cc3)C(=O)c3ccccc3C2=O)CC1 returned KCNH2 3.1 inh 4.0, Coupling enz -30.2*, hERG WT inh 3.4, Giardia killer 4.5 and USP1-UAF1 inh inconclusive.
CCS(=O)(=O)Nc1ccc(-c2nnc(SCC(=O)OC)o2)cc1 was read as KCNH2 3.1 inh -10.3, Coupling enz 4.3, hERG WT inh 3.7, Giardia killer 4.0 and USP1-UAF1 inh -12.6%.
`COc1ccc(Nc2c(-c3ccc(OC)cc3)nc3cnccn23)cc1` gave KCNH2 3.1 inh -0.2, Coupling enz -1.0, hERG WT inh 0.5, Giardia killer 14.3 and USP1-UAF1 inh -12.2%.
For CCOC(=O)Cc1ccc(NC(=O)Nc2cccc(OCc3cc(=O)n4cc(C)ccc4n3)c2)cc1 the results were USP1-UAF1 inh -7.2%.
COc1ccc(C(=O)OCC(=O)NC(C)CCc2ccccc2)cc1 (configuration not stated) was read as KCNH2 3.1 inh 3.4, Coupling enz 4.1, hERG WT inh -6.3, Giardia killer -0.4 and USP1-UAF1 inh 0.1%.
`O=C(Cn1nnc(-c2ccc(F)cc2)n1)N1CCCCC1` gave KCNH2 3.1 inh 2.9, Coupling enz 4.7, hERG WT inh -8.4, Giardia killer -0.6 and USP1-UAF1 inh -16.8%.
CCC(=O)N1c2ccccc2CC1C(=O)NCCc1ccccc1C (configuration not stated) was read as USP1-UAF1 inh 0.1%.
For CC(CCc1ccc(O)cc1)NCCC(c1ccccc1)c1ccccc1 (configuration not stated) the results were KCNH2 3.1 inh -96.0*, Coupling enz -0.6, hERG WT inh -119.1*, Giardia killer -21.2 and USP1-UAF1 inh 2.9%.
`Cn1cc(C(=O)c2ccc(Cl)cc2Cl)cc1C(=O)N/N=C(\N)COc1ccc(Cl)cc1` gave KCNH2 3.1 inh -72.6*, Coupling enz -4.9, hERG WT inh 9.2, Giardia killer -15.1 and USP1-UAF1 inh -12.5%.
For Cc1cc(C)c(S(=O)(=O)N2CCN(c3ccc([N+](=O)[O-])c(-n4nc(C)cc4C)c3)CC2)c(C)c1 the results were KCNH2 3.1 inh -9.6, Coupling enz -2.4, hERG WT inh -17.5, Giardia killer -20.2 and USP1-UAF1 inh -19.6%.
For CCOC(=O)c1c(-c2ccco2)csc1N the results were KCNH2 3.1 inh 14.0, Coupling enz -31.0*, hERG WT inh -6.8, Giardia killer -16.5 and USP1-UAF1 inh -17.1%.
Screening COc1ccccc1NC(=O)/C=C/c1cc([N+](=O)[O-])ccc1OC(F)F returned KCNH2 3.1 inh -2.8, Coupling enz 0.6, hERG WT inh -15.2, Giardia killer -8.8 and USP1-UAF1 inh -28.5%.
COc1ccc(/C=C/C(=O)NCCCN2CCCC2)cc1 was read as KCNH2 3.1 inh -4.2, Coupling enz -0.3, hERG WT inh 19.9, Giardia killer -1.4 and USP1-UAF1 inh -13.4%.
For O=C(c1ccc2c(c1)N(Cc1ccc(Cl)cc1)C(=O)c1ccccc1S2(=O)=O)N1CCCCCC1 the results were USP1-UAF1 inh -28.5%.
`COc1ccc(NC(=O)NCCCN2CCCC2=O)cc1` gave KCNH2 3.1 inh 35.7, Coupling enz 0.2, hERG WT inh -1.7, Giardia killer -21.9 and USP1-UAF1 inh -16.1%.
For Cc1ccc(S(=O)(=O)Nc2cccc(C(=O)NCC3(N4CCCCC4)CCCCC3)c2)cc1F the results were KCNH2 3.1 inh -78.3*, hERG WT inh 4.1, Giardia killer 0.1 and USP1-UAF1 inh -10.2%.
For COc1cccc2[nH]c3c(Cl)ncnc3c12 the results were KCNH2 3.1 inh 0.0, Coupling enz -6.7, hERG WT inh -184.0*, Giardia killer -6.9 and USP1-UAF1 inh -11.5%.
